For eight compounds, growth results are on record in PubChem BioAssay (NCI).

Among the test systems are K-562 leukemia; MALME-3M melanoma; MDA-MB-231 breast; RXF 393 renal; SF-268 CNS; SF-295 CNS; SF-539 CNS; UACC-257 melanoma; M14 melanoma; HCT-15 colon; HT29 colon; SNB-75 CNS; SNB-19 CNS; U251 CNS; PC-3 prostate; SK-MEL-5 melanoma; UACC-62 melanoma; LOX IMVI melanoma; SK-MEL-28 melanoma; SK-MEL-2 melanoma.
Holding throughout (assay): NCI-60 one-dose screen, 48 h (100 = growth as untreated, 0 = no growth, -100 = all killed)
Common to all, as to details: 10 µM unless noted

Molecules are shown by their SMILES. The panel holds about 83,000 compounds, 20% with a hit somewhere; the sample as a whole holds those more often.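 In brief: 96-well plates, 48 h treatment, single concentration, percent growth endpoint.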 Unmarked numbers belong to inactive results. Activity calls are given as the source filed them. How the source made its calls: active means growth percent below 10; inactive means the rest.

Regarding `O=C1Nc2cc(Cl)ccc2/C1=C\c1ccc(OCc2ccc([N+](=O)[O-])cc2)cc1`, the growth in the test with K-562 leukemia is 83.1%; with MALME-3M melanoma, 75.1%; in the test with MDA-MB-231 breast, 66.2%; in the test with RXF 393 renal it was 64.3%; in the test on SF-268 CNS, 86.4%; with SF-295 CNS, 68.2%. In addition, the growth in the test with SF-539 CNS was 80.7%; in the test on UACC-257 melanoma, 89.5%; in the test with M14 melanoma it was 83.3%; in the test on HCT-15 colon, 77.8%; in the test on HT29 colon, 76.8%; in the test with SNB-75 CNS, 57.5%. Further, the growth in the test on SNB-19 CNS is 91%; in the test with U251 CNS it was 81.6%; in the test with PC-3 prostate it was 59.4%; in the test with SK-MEL-5 melanoma, 84.4%; in the test on UACC-62 melanoma it was 67.8%; with LOX IMVI melanoma it was 65.8%. The growth in the test on SK-MEL-28 melanoma was 84.7%.
As for `CCN1C(=S)N(CC)C2C1N=C(SC)N2/N=C/C=C/c1ccccc1[N+](=O)[O-]` (stereo not given), the growth was 68.1% in the test on K-562 leukemia; 93.8% in the test with MALME-3M melanoma; 89.7% in the test on MDA-MB-231 breast; 115% in the test with RXF 393 renal; 88.5% in the test with SF-268 CNS; 90.4% with SF-295 CNS. The growth is 81.1% in the test on SF-539 CNS; 109% with UACC-257 melanoma; 108% in the test on M14 melanoma; 79.2% in the test with HCT-15 colon; 93.5% with HT29 colon; 82.2% in the test with SNB-75 CNS. Further, the growth with SNB-19 CNS is 103%; in the test with U251 CNS it was 96.5%; with PC-3 prostate, 85%; in the test on SK-MEL-5 melanoma it was 96.2%; with UACC-62 melanoma, 85.1%; with LOX IMVI melanoma, 116%. Besides, the growth in the test on SK-MEL-28 melanoma is 105%.
For `CN(C)S(=O)(=O)c1oc(-c2ccccc2)nc1C#N`, the growth in the test on K-562 leukemia is 5.64% (active); with MALME-3M melanoma it was -23.6% (active); in the test with MDA-MB-231 breast it was 52.2%; with RXF 393 renal it was 39%; with SF-268 CNS, 116%; with SF-295 CNS, 99.3%. For the same compound, the growth is 84.4% in the test on SF-539 CNS; 103% in the test on UACC-257 melanoma; 27.5% in the test with M14 melanoma; -11.6% (active) in the test with HCT-15 colon; 35.1% in the test on HT29 colon; 96.1% in the test on SNB-75 CNS. In addition, the growth with SNB-19 CNS was 96.1%; in the test with U251 CNS, 88.8%; with PC-3 prostate, 88.7%; in the test on SK-MEL-5 melanoma, 93.1%; in the test on UACC-62 melanoma, 97.9%; with LOX IMVI melanoma, -80.7% (active). Moreover, the growth in the test on SK-MEL-28 melanoma is 87.8%; in the test with SK-MEL-2 melanoma, 110%.
`COc1ccc(-c2csc(N/N=C/c3c(-c4ccc(S(C)(=O)=O)cc4)nc4ccccn34)n2)cc1`: the growth in the test on K-562 leukemia was 98.5%; in the test with MALME-3M melanoma it was 118%; with MDA-MB-231 breast it was 107%; in the test on RXF 393 renal, 114%; in the test with SF-268 CNS it was 110%; with SF-295 CNS, 106%. Moreover, the growth in the test with SF-539 CNS is 107%; in the test on UACC-257 melanoma it was 112%; with M14 melanoma it was 106%; with HCT-15 colon it was 101%; with HT29 colon, 115%; with SNB-75 CNS, 110%. Moreover, the growth with SNB-19 CNS is 106%; in the test on U251 CNS, 106%; in the test with PC-3 prostate, 105%; in the test with SK-MEL-5 melanoma, 96.5%; in the test on UACC-62 melanoma it was 102%; in the test on LOX IMVI melanoma it was 126%. The growth in the test on SK-MEL-28 melanoma is 107%.
On to `COc1ccccc1/C=C/C=N/NC1=NC2C(S1)N(C)C(=O)N2C` (stereo not given), for which the growth is 9.44% (active) with K-562 leukemia; 43.8% with MALME-3M melanoma; 40% in the test with MDA-MB-231 breast; -20.8% (active) in the test on RXF 393 renal; 52% in the test with SF-268 CNS; 16.2% in the test on SF-295 CNS. For the same compound, the growth was 5.56% (active) with SF-539 CNS; 78.8% with UACC-257 melanoma; 19% in the test with M14 melanoma; 30.4% in the test with HCT-15 colon; 6.54% (active) in the test with HT29 colon; 18.5% in the test on SNB-75 CNS. Also, the growth with SNB-19 CNS was 29.1%; in the test with U251 CNS it was 25.1%; in the test on PC-3 prostate, 30.2%; in the test with SK-MEL-5 melanoma, 33.8%; in the test on UACC-62 melanoma it was 46.7%; with LOX IMVI melanoma, 35.3%. The growth was 56% in the test with SK-MEL-28 melanoma and 23.9% in the test with SK-MEL-2 melanoma.
Consider `COc1ccc(-c2nc3ccc(-c4nnc(SCC(=O)Nc5ccc(C(=O)/C=C/c6ccccc6)cc5)o4)cc3[nH]2)cc1OC`, for which the growth with K-562 leukemia is 91.6%; with MALME-3M melanoma, 97.1%; in the test on MDA-MB-231 breast it was 91.2%; in the test on RXF 393 renal, 110%; in the test on SF-268 CNS, 106%; with SF-295 CNS it was 94.9%. Also, the growth in the test on SF-539 CNS is 83.7%; in the test with UACC-257 melanoma, 110%; in the test on M14 melanoma it was 108%; with HCT-15 colon it was 91.8%; in the test on HT29 colon, 103%; with SNB-75 CNS, 90.3%. Further, the growth is 107% with SNB-19 CNS; 93.2% with U251 CNS; 101% in the test on PC-3 prostate; 95.5% in the test with SK-MEL-5 melanoma; 95% in the test on UACC-62 melanoma; -11.8% (active) in the test on LOX IMVI melanoma. Further, the growth with SK-MEL-28 melanoma was 105%; in the test with SK-MEL-2 melanoma, 108%.
Regarding `COc1ccc(-c2cc(C(=O)N=Nc3c(O)[nH]c4ccccc34)c3ccccc3n2)cc1OC`, the growth in the test on K-562 leukemia is 106%; with MALME-3M melanoma, 95.6%; with MDA-MB-231 breast, 91.5%; in the test on RXF 393 renal, 101%; with SF-268 CNS, 100%; with SF-295 CNS, 95.7%. In addition, the growth in the test with SF-539 CNS was 95.6%; in the test with UACC-257 melanoma, 98.2%; in the test with M14 melanoma, 95.6%; in the test on HCT-15 colon, 96.9%; with HT29 colon, 102%; with SNB-75 CNS, 92%. For the same compound, the growth is 97.9% in the test on SNB-19 CNS; 95.3% in the test with U251 CNS; 91.6% in the test on PC-3 prostate; 97.3% in the test on SK-MEL-5 melanoma; 91.5% with UACC-62 melanoma; 105% in the test on LOX IMVI melanoma. Moreover, the growth in the test with SK-MEL-28 melanoma is 98.1%.
For `CC(C)(C)OC(=O)N1C(=O)c2c(c3c4ccccc4[nH]c3c3ccc4ccccc4c23)C1=O`, the growth is 42.2% in the test on K-562 leukemia; 48.1% in the test on MALME-3M melanoma; 66.8% with MDA-MB-231 breast; 59% with RXF 393 renal; 63.3% in the test on SF-268 CNS; 50.2% in the test on SF-295 CNS. For the same compound, the growth in the test on SF-539 CNS is 62.1%; with UACC-257 melanoma, 77.2%; with M14 melanoma it was 37.3%; in the test on HCT-15 colon, 51.6%; in the test on HT29 colon, 51.6%; in the test on SNB-75 CNS, 79.5%. In addition, the growth is 97.2% in the test on SNB-19 CNS; 58.8% in the test on U251 CNS; 42.8% with PC-3 prostate; 60.4% in the test on SK-MEL-5 melanoma; 60.3% in the test with UACC-62 melanoma; 57.5% in the test on LOX IMVI melanoma. The growth with SK-MEL-28 melanoma was 63.2%.
